Data from PubChem BioAssay (NCI).
Compounds without any hit were thinned out: in the full panel of roughly 83,000, 20% have a hit.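 Activity criterion: percent growth below 10, measured after cells in 96-well plates were exposed to a single compound concentration for 48 hours.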 Calls of active or inactive are those of the source.

Assays:
Test in all cases: NCI-60 one-dose screen, 48 h (100 = growth as untreated, 0 = no growth, -100 = all killed)
Settings in all cases: 10 µM unless noted
[1] = test system: NCI-H226 lung
[2] = test system: NCI-H322M lung
[3] = test system: HOP-62 NSCLC
[4] = test system: NCI-H460 lung
[5] = test system: HOP-92 NSCLC
[6] = test system: NCI-H522 lung
[7] = test system: A549/ATCC NSCLC
[8] = test system: 786-0 renal
[9] = test system: COLO 205 colon

Measured: growth

Nc1cc2nc3ccccc3oc-2cc1=O
active: [4] -28.7% | [6] -16.5% | [7] -42.4% | [9] -74.9%
inactive: [1] 67.4% | [2] 108% | [3] 25.4% | [5] 112% | [8] 81.9%

COc1cccc(OCC(O)CN2CCN(c3ccccc3)CC2)c1 (stereo not drawn)
inactive: [1] 106% | [2] 129% | [4] 114% | [5] 129% | [6] 80.3% | [7] 114% | [8] 104% | [9] 138%

O=C(O)Cn1ccc2ccccc21
inactive: [1] 110% | [2] 100% | [3] 79.9% | [4] 103% | [5] 88.2% | [6] 77.7% | [7] 99.4% | [8] 101% | [9] 153%

FC(F)(F)C1=NNC(c2ccc3ccccc3c2)=NN1
inactive: [1] 87.4% | [2] 103% | [3] 106% | [4] 101% | [5] 95.6% | [6] 97.2% | [7] 102% | [8] 107% | [9] 105%

O=C(Nc1ccc(Oc2ccc(NC(=O)Nc3ccccc3Cl)cc2)cc1)Nc1ccccc1Cl
inactive: [1] 61.9% | [2] 75.7% | [3] 81% | [4] 30.2% | [5] 38% | [8] 78.7% | [9] 49%
active: [6] -10.4% | [7] -3.15%

N#Cc1c(N)c(C(=O)c2ccc3c(c2)OCCO3)n2c1CCCC2
inactive: [1] 81.7% | [2] 25.3% | [3] 35.4% | [4] 15.9% | [5] 64.4% | [7] 34.5% | [8] 53% | [9] 14.9%
active: [6] -33.3%

C/C(=N\NC(=S)Nc1ccccc1)c1ccccn1
inactive: [1] 21.3% | [2] 20.9% | [3] 41.4% | [4] 17.3% | [5] 37.1% | [6] 12.6% | [7] 45.7% | [8] 32.6% | [9] 25.6%

O=C(/C=C/c1ccccc1)n1c(-c2ccccc2)nc2ccccc21
inactive: [1] 101% | [2] 108% | [3] 105% | [4] 103% | [5] 91.6% | [6] 102% | [7] 101% | [8] 100% | [9] 109%

O=C(O)c1ccccc1N=Cc1ccccc1
inactive: [1] 132% | [2] 120% | [3] 100% | [4] 106% | [5] 90.2% | [6] 101% | [7] 102% | [8] 104% | [9] 105%

O=C(c1ccccc1)N(CCCCl)C(=O)N(CCCCl)C(=O)c1ccccc1
inactive: [1] 94.9% | [2] 92.9% | [3] 86.7% | [4] 108% | [5] 70.1% | [6] 88.1% | [7] 87.7% | [8] 94.6% | [9] 102%

COc1ccc(OC)c(Nc2nc(-c3c(C)nc4sccn34)cs2)c1
inactive: [1] 65.7% | [2] 93.7% | [3] 75.7% | [4] 62.4% | [5] 97.6% | [6] 78.6% | [7] 74.6% | [8] 101% | [9] 100%

CCCc1n(Cc2ccc3ccccc3c2)c2ccccc2[n+]1Cc1ccc2ccccc2c1
active: [1] -4.44% | [2] 4.72% | [3] -55.4% | [4] -76.1% | [5] -48.1% | [6] -60.2% | [7] -19.4% | [8] -85.2% | [9] -77%

c1ccc(C(Nc2ccccn2)(c2ccccc2)c2ccccc2)cc1
inactive: [1] 72.6% | [2] 64.8% | [3] 99% | [4] 79.9% | [6] 70.7% | [7] 65.9% | [8] 81.4% | [9] 90%
active: [5] 4.44%

Cn1c(=O)c2[nH]c(Cc3ccc4c(c3)OCO4)nc2n(C)c1=O
inactive: [1] 99.4% | [2] 109% | [3] 101% | [4] 102% | [5] 71.4% | [6] 103% | [7] 97% | [8] 111% | [9] 109%

O=C(Oc1c(Cl)c(Cl)c(Cl)c(Cl)c1Cl)C1CCCN1C(=O)OCc1ccccc1 (stereo not drawn)
active: [5] -0.576%
inactive: [1] 68.3% | [2] 39.9% | [3] 60.2% | [4] 13.2% | [6] 12.4% | [7] 17.2% | [8] 67.7% | [9] 35.9%

CCCCNCC(O)c1cc2c(Cl)cc(Cl)cc2c2cc(C(F)(F)F)ccc12 (stereo not drawn)
active: [1] -69.4% | [2] -82.8% | [3] -80.8% | [4] -73.9% | [5] -89.5% | [6] -78.7% | [7] -83.3% | [8] -71.2% | [9] -76.8%
